14-3-3 Bad inh = inhibitors of 14-3-3 zeta/Bad binding, primary screen, biochemical, TR-FRET, bovine 14-3-3 zeta | 220,000 tested, 0.71% active | 14-3-3 protein zeta/delta (Bos taurus), P63103 | inhibition, % at 21.7 µM | AID 781, 2007 | TR-FRET 14-3-3zeta/Dy647-pBad peptide displacement, 1 h;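 active = inhibition above about 70%, limit read from the data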;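 also: 0% = full 14-3-3 plus peptide FRET controls and 100% = background without 14-3-3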
Target sequence (P63103 whole entry, looked up): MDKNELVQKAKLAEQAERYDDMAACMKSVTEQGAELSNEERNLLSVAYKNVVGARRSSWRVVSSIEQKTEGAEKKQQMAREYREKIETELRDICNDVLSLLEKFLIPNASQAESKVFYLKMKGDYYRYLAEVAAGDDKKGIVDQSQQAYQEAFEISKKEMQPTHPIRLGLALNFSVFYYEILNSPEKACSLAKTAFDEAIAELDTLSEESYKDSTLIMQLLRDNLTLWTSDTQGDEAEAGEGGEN
Mcl1 Bid PPI = Mcl-1/Bid binding inhibitors, primary screen, biochemical, TR-FRET, 1536-well; Induced myeloid leukemia cell differentiation protein Mcl-1 (Homo sapiens), Q07820; TR-FRET Mcl-1/Bid-Dy647 peptide binding; inhibition, % at 21.7 µM; 220,000 tested, 0.97% active; AID 1021, 2008;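 active = compounds that cut the binding signal by more than half at the single screening dose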;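 also: His-tagged Mcl-1 with europium anti-His antibody binding Bid BH3 peptide; 0% = Mcl-1 plus peptide wells and 100% = peptide-only wells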
Target sequence (Q07820 whole entry, looked up): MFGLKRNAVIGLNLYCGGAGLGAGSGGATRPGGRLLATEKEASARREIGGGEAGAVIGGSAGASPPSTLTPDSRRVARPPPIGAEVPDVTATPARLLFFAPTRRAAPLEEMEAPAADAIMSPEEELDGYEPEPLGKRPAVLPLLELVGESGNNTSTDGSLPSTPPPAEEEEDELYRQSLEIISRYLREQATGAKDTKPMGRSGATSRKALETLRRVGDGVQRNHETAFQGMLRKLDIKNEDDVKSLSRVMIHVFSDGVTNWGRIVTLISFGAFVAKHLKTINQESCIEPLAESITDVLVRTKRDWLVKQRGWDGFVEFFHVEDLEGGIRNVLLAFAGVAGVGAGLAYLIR
Mcl1 Noxa PPI = Mcl-1/Noxa binding inhibitors, primary screen, biochemical, TR-FRET, 1536-well | Induced myeloid leukemia cell differentiation protein Mcl-1 (Homo sapiens), Q07820 | TR-FRET Mcl-1/Noxa peptide binding, 2 h | 220,000 tested, 1.5% active | AID 1022, 2008 | inhibition, % at 21.7 µM;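 active = compounds that cut the protein-peptide binding signal by more than 50% relative to plate controls in a single-dose test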;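 also: His-tagged Mcl-1 with rhodamine Noxa BH3 peptide and terbium anti-His antibody; 0% = Mcl-1 plus Noxa peptide wells and 100% = peptide-only wells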
Mcl-1 Bim block = inhibitors of Bim peptide binding to Mcl-1, primary screen, biochemical, bead-based flow cytometry, multiplex; 190,000 tested, 0.1% active; Induced myeloid leukemia cell differentiation protein Mcl-1 (Homo sapiens), Q07820; AID 1009, 2008; inhibition, % at 10 µM; Bim peptide-Mcl-1 binding; in the data active = inhibition above about 40%;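 also: 0% = no compound tracer wells and 100% = peptide blocker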
NCF1 inh = p47phox/p22phox peptide binding inhibitors, primary screen, biochemical, uHTS, NADPH oxidase regulatory subunit | 220,000 tested, 0.53% active | inhibition, % at 24.7 µM | fluorescence polarization, 2 h | AID 1274, 2008;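 active = inhibition above about 30%, limit read from the data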;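 also: 0% = p47phox with labelled peptide and 100% = labelled peptide alone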
* hit, by the source's call; x = no result given; + = active, no number; [ ] = dose if it differs, or a comment. Compounds with a hit are over-represented: about 3.2% of the library has one in this group of screens.

SMILES | 14-3-3 Bad inh | Mcl1 Bid PPI | Mcl1 Noxa PPI | Mcl-1 Bim block | NCF1 inh
Cc1cc(C=C2C(=O)c3ccccc3C2=O)c(C)n1-c1cccc(C(=O)O)c1 | -14 | -44 | 31 | 2 | -24
Cc1ccc2cc3c(N)c(C(=O)Nc4c(C)[nH]c(=O)[nH]c4=O)sc3nc2c1 | -9 | -32 | 66* | -2 | -26
CNC(=O)c1sc(-c2ccccn2)nc1C | -3 | -2 | 8 | 59* | -2
CCN(C(=O)COC(=O)c1ccc(N2C(=O)c3ccccc3C2=O)cc1)C1CCS(=O)(=O)C1 (centres undefined) | -7 | -13 | -8 | -4 | -3
CCOC(=O)c1cc(-c2ccccc2)sc1NC(=O)CC(C)C | 74* | 4 | 6 | 1 | -3
COc1cc2c(C(=O)NCc3ccccn3)cn(C)c(=O)c2cc1OC | 10 | -5 | 1 | -4 | -11
COc1ccc(CC(=O)Nc2ccccc2C(=O)N2CCOCC2)cc1 | 8 | -12 | -9 | -2 | -11
CC(=O)C1C(c2ccc(Br)cc2)C2C(C)=NN=C2CC1(C)O (centres undefined) | -4 | -2 | -1 | -5 | -2
C#CCn1c(=NC(=O)c2ccc(Br)s2)sc2cc(NC(C)=O)ccc21 | 71*[fluorescence artefact?] | 58* | -31 | -13 | 18
CCc1ccccc1OCCCCN1CCCC1 | 66 | 32 | 4 | -2 | -8
O=[N+]([O-])c1cc(Cl)cc(/C=N/NC(=S)Nc2ccc(S(=O)(=O)N3CCOCC3)cc2)c1O | 38 | 67* | 85* | x | -28
CN(CC(=O)OCC(=O)NCC(F)(F)F)S(=O)(=O)c1ccc(Cl)cc1 | -14 | -4 | 16 | -1 | 2
COc1ccccc1N(CC(=O)Nc1c(C)n(C)n(-c2ccccc2)c1=O)S(=O)(=O)c1ccc(C)cc1 | -1 | -31 | 15 | 0 | 2
Cc1ccc(-c2cc(C(=O)Nc3ccccc3C)c3ccccc3n2)o1 | -6 | 12 | 66* | -2 | 2
Cc1ccc(C2C(C(=O)c3cc4ccccc4o3)=C(O)C(=O)N2CCN2CCOCC2)o1 (centres undefined) | -3 | 51* | 21 | -2 | -13
Cc1ccc(C)n1-c1sccc1C(=O)O | 22 | 93* | 95* | -4 | -30
CCc1cc2cc(C)cc(C)c2[nH]c1=S | 15 | 26 | 60* | 0 | -3
O=C(CN1C(=O)S/C(=C\C=C\c2ccccc2)C1=O)Nc1ccc(O)cc1 | 1 | 8 | 55* | -6 | -63
Cc1cc([N+](=O)[O-])ccc1N=Nc1c(N)[nH]n(-c2ccccc2)c1=O | -11 | -38 | 19 | 0 | 4
O=C(NCCO)Nc1ccc2nc(-c3ccco3)c(-c3ccco3)nc2c1 | 80* | 18 | 106* | 15 | -21
COCCN(C(=S)Nc1c(C)cc(C)cc1C)C(C)c1cccs1 (centres undefined) | -8 | -28 | -15 | 0 | -7
O=c1cc(-c2ccco2)oc2c1ccc1ccccc12 | 77* | 8 | -3 | -6 | -19
CN(C)/C=C/C(=O)c1ccc(C(F)(F)F)cc1F | -8 | -23 | 20 | 100* | 1
Cn1c(=O)c2c(nc(CN3CCN(Cc4ccccc4)CC3)n2Cc2ccccc2)n(C)c1=O | 2 | -12 | 13 | 0 | -4
O=C(c1ccc(F)cc1)N1CCN(Cc2ccccc2Br)CC1 | 48 | 60* | 1 | -9 | 15
SMILES | 14-3-3 Bad inh | Mcl1 Bid PPI | Mcl1 Noxa PPI | Mcl-1 Bim block | NCF1 inh
COc1cc(C(=O)NCCNC(=O)C2CCCNC2=O)cc(OC)c1OC (centres undefined) | -3 | 15 | -9 | x | -7
COc1cc(CN2CCN(c3ccc(C)cc3)CC2)cc([N+](=O)[O-])c1O | 83* | 18 | 19 | -2 | -6
O=C1c2cccnc2C(Nc2ccc(Br)cc2)N1Cc1cccs1 (centres undefined) | 52 | 62* | 28 | 1 | 2
COc1ccc(C(CC(=O)NCc2ccccc2)C(C)C)cc1 (centres undefined) | -1 | 7 | 1 | x | -7
CC(CN1C(C)CCCC1C)OC(=O)c1ccc(Cl)cc1Cl (centres undefined) | -2 | -1 | 12 | 0 | -15
NCCCC[C@@H]1NC(=O)c2cc([N+](=O)[O-])cc(I)c2SC[C@@H](C(N)=O)NC(=O)[C@H](Cc2ccc(O)cc2)NC1=O | 72*[fluorescence artefact?] | 30 | 54* | -2 | -5
Cc1cccc(Nc2ncnc3ccccc23)c1 | 73* | -30 | -19 | 0 | -7
CCOC(=O)C1CCN(C(=O)C(C)c2ccc([N+](=O)[O-])cc2)CC1 (centres undefined) | -1 | 0 | 7 | -3 | -2
COc1cc(CNc2ccc(S(N)(=O)=O)cc2)ccc1OCC(=O)NC1CCCCC1 | -4 | -50 | -4 | -1 | -12
CCCCNC(=O)Nc1nnc(-c2ccc(OCC)cc2)o1 | 2 | -4 | 6 | 0 | -6
CCCCn1nc(C(=O)Nc2nc3c(s2)CCCC3)c2ccccc2c1=O | 2 | -24 | 3 | -25 | -23
Cc1nc2nc[nH]n2c(=O)c1NS(=O)(=O)c1ccc(F)cc1 | 4 | 1 | 25 | 0 | -3
CCN(CC)S(=O)(=O)c1ccc(NC(=O)c2ccc(Sc3nncn3C)c([N+](=O)[O-])c2)cc1 | -4 | -5 | 9 | -6 | -4
O=C(Nc1ccc(C2=NCCN2)cc1)c1ccc(Cl)c(C(=O)Nc2ccc(C3=NCCN3)cc2)c1 | 41 | 0 | 57* | x | -33
CN(C)c1ccc(/C=N/NC(=O)c2ccc(NC(=O)c3ccccc3)cc2)cc1 | 8 | -77 | 31 | x | 4
OCCC1CN(Cc2cc(F)ccc2-n2cccn2)CCN1Cc1ccc(F)cc1 (centres undefined) | -7 | -13 | 13 | x | 4
CCOc1ccccc1NC(=O)/C=C/C(N)=O | 21 | 17 | 98* | -4 | -21
COc1ccccc1CNC(=O)C1(NC(=O)Nc2ccc(C)cc2)CCCCC1 | 9 | 2 | -4 | 0 | -4
CN(CCc1ccccn1)C(=O)CCC1CCCN(C(=O)c2n[nH]c3c2CCCC3)C1 (centres undefined) | 0 | -32 | 18 | -2 | -1
OCCN1CCN(c2nc(NCc3ccco3)c3ccccc3n2)CC1 | 33 | 1 | 51* | -1 | -3
c1ccc2c(NCC3CCCO3)nc(N3CCCCC3)nc2c1 (centres undefined) | 15 | -3 | 6 | 0 | -5
Cc1ccc(-c2cc(C(=O)Nc3cc(C)on3)c3ccccc3n2)cc1 | -13 | -6 | -2 | -4 | -4
CS(=O)(=O)N1CCCC(C(=O)Nc2ccc3c(c2)OCCO3)C1 (centres undefined) | -4 | -7 | -6 | 0 | 2
CCCCNC(=O)O/N=C(\N)CS(=O)(=O)C(C)(C)C | -1 | -8 | -9 | x | -2

High-throughput results from PubChem BioAssay.
